HT1080 IDH1KD tx – HT-1080 IDH1 knockdown cell toxicity (counter line) | AID 686971 | 2% of 360,000 active | Potency, µM (series often up to 46.1 µM), for inactives: top-dose activity, negative = toxicity, hits mostly cytotoxic | HT-1080 IDH1 knockdown viability, ATP luminescence, 48 h;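 note: potency is the fitted concentration of half-maximal effect; 0% = DMSO wells and -100% = cell-free medium wells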
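Luminescent ATP read-out (CellTiter-Glo, 10 min at room temperature) after 48 h compound exposure at 37 °C gave viability of IDH1-knockdown HT-1080 cells. Activity was normalised to DMSO and cell-free wells, then fitted as concentration-response curves.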
HT1080NT lethal – kills 2HG-producing HT-1080-NT fibrosarcoma cells | 1.6% of 360,000 active | Potency, µM (top dose mostly 46.1 µM), inactives show at the highest dose activity, negative = less viability, most hits filed as cytotoxic | HT-1080-NT fibrosarcoma viability, CellTiter-Glo ATP luminescence, 48 h;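 note: NT is the 2HG producing partner of a matched IDH1 knockdown line; potency is the fitted concentration of half-maximal effect; 0% = DMSO-treated cells and -100% = media-only wells without cells; nearly all actives have a fitted effect of over 55% in size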
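Toxicity toward the 2HG-producing NT line was scored as %Activity, normalised to DMSO and no-cell wells, from CellTiter-Glo luminescence after 48 hours' treatment.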
IL-1B inflam inh – inflammasome signaling inhibition, IL-1 beta readout; THP-1 LPS/ATP IL-1B secretion, AlphaLISA, 16 h; hits give low values; activity change, % at 57.5 µM; 4.7% of 360,000 active; AID 743279; in the data active = activity change below about -50%; inconclusive = mostly about -30% to -49%
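Secreted IL-1B measured by AlphaLISA bead assay after 16 h compound exposure of THP-1 cells; compounds (final up to 57.5 uM) added 1 h before LPS (250 ng/mL) and ATP (1.25 mM) stimulation; lower signal means less secretion.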
TDP1 cell noCPT – qHTS for Inhibitors of human tyrosyl-DNA phosphodiesterase 1 (TDP1): qHTS in cells in absence of CPT. DT40 Tdp1-/- hTDP1 cells, no CPT, ATP luminescence, 48 h. Potency, µM (titrated, usually from 46.2 µM), for inactives: at the highest dose activity change, negative = growth inhibition, actives largely listed as inhibitors. 15% of 420,000 active; note: potency is the fitted concentration of half-maximal effect; nearly all actives have a fitted effect of over 55% in size
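Growth kinetics read by CellTiter-Glo luminescence after ≥48 hr at 37 °C. Cells: DT40 Tdp1-/- stably carrying human TDP1, 400 per well, compound exposure in the absence of CPT (DMSO vehicle).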
TDP1 cell CPT – growth inhibition of DT40 Tdp1-/-;hTDP1 cells with camptothecin (screen for TDP1 inhibitors); chicken DT40 Tdp1-/-;hTDP1 cells + 20 nM CPT, ATP luminescence, 48 h; Potency, µM (titrated, usually from 46.2 µM), for the others: at the highest dose activity change, negative = growth inhibition, usual class: inhibitors; 12% of 420,000 active; AID 686979; note: potency is the fitted concentration of half-maximal effect; nearly all actives have a fitted effect of over 55% in size
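Cell growth measured by CellTiter-Glo luminescence after a minimum 48 h, 37 C compound exposure with 20 nM CPT in Tdp1-knockout DT40 cells stably expressing hTDP1, seeded 400/well; qHTS titration format.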
* = called active by the depositor; ? = inconclusive; · = no result given; [ ] = dose if it differs, or a comment. Shown are actives, neighbours in structure and some others; about 19% of the full set was active somewhere. Unless noted, calls come from the whole dose curve; as a rule, active = well fitted curve in the direction sought with a large enough effect; inconclusive = small, poorly fitted or top-dose-only effect, or another doubt; inactive = no such curve, though single readings can be large; an effect the other way counts as inactive or inconclusive. Unless noted, % is set by controls: 0 for no effect and ±100 for the full control effect.

SMILES	HT1080 IDH1KD tx	HT1080NT lethal	IL-1B inflam inh	TDP1 cell noCPT	TDP1 cell CPT
O=C(NCC(=O)N(c1ccc(F)cc1)C(C(=O)NC1CCCC1)c1cccnc1)c1ccco1 (stereo not drawn)	14%	1%	-1	0%	-10%
CCN(CC)C(=O)c1sc(NC(=O)c2cccnc2)c(C(=O)OC)c1C	7%	5%	22	-26%	0%
Cc1ccc2nc(C)c3c(c2c1)N(c1ccc(F)cc1)CC3	15µM*	21µM*	·	?	10µM*
COc1ccc2c(c1)O[C@@H](c1cccc(C(F)(F)F)c1)[C@H](OC(=O)Nc1ccc(OC(F)F)cc1)C2=O	-5%	0%	-21	21µM*	?
Cn1cnnc1SCC(=O)Nc1ccc2nc(SCc3cccc4ccccc34)sc2c1	-23%	-19%	-16	?	23µM*
COC(=O)c1ccc(NC(=O)CN2CCN(CC#N)CC2)cc1	15%	10%	12	0%	4%
Cc1cc(C)nc(SC2CC(=O)N(c3ccc(C)c(C)c3)C2=O)n1 (stereo not drawn)	16µM*	?	64	15µM*	?
CCOC(=O)C1=c2s/c(=C\c3cccnc3)c(=O)n2C(N)=C(C(=O)OC)C1c1cccnc1 (stereo not drawn)	9%	1%	11	15µM*	23µM*
O=C1C=CC(=Nc2ccc3c(c2)Cc2cc(F)ccc2-3)O1	2%	-5%	-12	7.3µM*	5.2µM*
CC(C)CCNC(=O)CCn1nc(-c2ccc(Cl)cc2)ccc1=O	14%	9%	-22	-5%	-12%
COc1cccc(Nc2nc(N)c([N+](=O)[O-])c(N3CCOCC3)n2)c1	5%	10%	16	23µM*	?
CC1C(=O)N(Cc2cn(CCC3OCCCO3)nn2)CCS(=O)(=O)N1Cc1ccc(-c2cccc(N(C)C)c2)cc1 (stereo not drawn)	-3%	0%	76	?	?
CCNC(=O)C1(C)CCCN(C(=O)c2cc(C)nn2C(C)(C)C)C1 (stereo not drawn)	12%	22%	30	-23%	-3%
COc1ccc(N(CC(=O)N2CCN(c3ccccc3F)CC2)S(=O)(=O)c2c(C)noc2C)cc1	6%	0%	-9	?	?
O=C(c1cc2nc(-c3ccco3)cc(C(F)(F)F)n2n1)N1CCN(Cc2ccccc2)CC1	-13%	-11%	-29	?	18µM*
COc1ccc(OC)c(S(=O)(=O)NC(=O)C2(C)CCN2C(=O)Cc2ccc(Cl)cc2Cl)c1 (stereo not drawn)	22%	0%	-8	-6%	-28%
CCn1c(C)nc2cc(S(N)(=O)=O)ccc21	-11%	-13%	18	23µM*	?
Cc1ccc(C(=O)c2c3ccc([N+](=O)[O-])cc3[n+]([O-])n2CCC(N)=O)cc1	-17%	-8%	1	15µM*	5.8µM*
COc1c(C)cc(Br)cc1C(=O)NC(=S)NCc1ccco1	0%	7%	11	?	-5%
CCOc1ccc(Nc2ncnc3c2cnn3-c2ccc(F)cc2)cc1	·	·	·	-25%	-19%
N#CC1C(=O)NC(=O)C(C#N)C12CCCc1sccc12 (stereo not drawn)	6%	6%	8	-9%	9%
COc1ccccc1CN1CCCC(n2cc(C(=O)N3CCCCC3)nn2)C1 (stereo not drawn)	·	·	·	-8%	6%[9.04 µM]
Cc1ccc(-n2ncc3c(NCCC4=CCCCC4)ncnc32)cc1C	·	·	·	?	10µM*
C(C#CCN1CCOCC1)#CCN1CCOCC1	10%	3%	-11	-23%	5%
COc1ccc(Nc2nc(N)c(C(=O)c3ccc(OC)cc3)s2)cc1	?	?	-74*	1.6µM*	1.6µM*
SMILES	HT1080 IDH1KD tx	HT1080NT lethal	IL-1B inflam inh	TDP1 cell noCPT	TDP1 cell CPT
N=c1n(CCO)c2ccccc2n1CCOc1ccc(Cl)cc1Cl	?	21µM*	-102*	5.8µM*	6.5µM*
COc1ccc(C2CC(=O)C3=C(C2)NC(C)=C(C#N)C3c2ccc(N(C)C)cc2)cc1 (stereo not drawn)	-11%	-1%	-66*	-22%	8%
COc1cccc(NS(=O)(=O)c2ccc3[nH]cc(C(=O)NCCC(C)C)c(=O)c3c2)c1	?	12µM*	-16	15µM*	10µM*
O=C(CSC1=NCCS1)c1ccc(Cl)cc1	-21%	-24%	-26	?	?
C=CCn1c(O)c(N=NC(=S)Nc2cccc(OC)c2)c2ccccc21	-26%	-15%	20	2.9µM*	3.3µM*
COc1ccc2sc(-c3ccc(S(C)(=O)=O)cc3)c(-c3ccc(SC)cc3)c2c1	-3%	0%	-10	?	26µM*
COC(=O)c1cc2sc(C)cc2n1CC(=O)Nc1cccc(SC)c1	·	·	·	-26%	1%
CC(C)NC(=O)CN(C(=O)CCC(=O)Nc1nccs1)c1ccc(C(C)C)cc1	2%	-2%	?	-3%	?
Cc1ccc(NC(=O)Cn2c(C)cc(C)c(C#N)c2=O)c(Cl)c1	4%	-13%	19	-1%	-13%
CCCNC(=O)c1c[nH]c2ccc(S(=O)(=O)N(C)c3ccc(OCC)cc3)cc2c1=O	-20%	-10%	-3	23µM*	?
COC(=O)c1cc(S(=O)(=O)N2CCN(c3ccc(C(C)=O)cc3)CC2)cn1C	0%	-18%	9	?	-6%
Cc1ccc(-c2c(C(=O)N3CCN(c4cccc(C)c4C)CC3)oc(=O)c3ccccc23)cc1	·	·	·	21µM*	?
O=C(Nc1ccccc1)Nc1nc(-c2ccc(Cl)cc2)cs1	?	19%	-16	?	?
COc1cc2c(cc1OC)C(c1ccc(Cl)cc1)N(c1cccc(C#N)c1)C(=O)C2 (stereo not drawn)	·	·	·	?	23µM*
Cc1cc(C)cc(NC(=O)c2ccc(CSc3nnnn3C)cc2)c1	-10%	-5%	-53*	-6%	-6%
COc1ccc(C(=O)c2[nH]c(N)c(C(=O)NCCc3c[nH]c4ccccc34)c2-c2ccc(Cl)c(F)c2)cc1	21µM*	?	-17	18µM*	?
Cc1ccc(NC(=O)CN2C(=O)NC3(CCc4ccccc43)C2=O)cc1Cl (stereo not drawn)	-4%[9.24 µM]	-26%	1	26µM*	-25%
O=S(=O)(Nc1ccccc1Cl)c1cc(NC(=S)NCCN2CCOCC2)ccc1Cl	-18%	-19%	12	?	5%
CC1CN(S(=O)(=O)c2ccc(C(=O)N(CCCN(C)C)c3nc4c(Cl)cccc4s3)cc2)CC(C)O1 (stereo not drawn)	-9%	-6%	-54*	2%	-29%
O=C(C1CCCN(S(=O)(=O)c2ccc(Br)s2)C1)N1CCN(c2ccccc2F)CC1 (stereo not drawn)	·	·	·	23µM*	?
CCn1nnc2cc(C(=O)Nc3cccc(C(F)(F)F)c3)ccc21	·	·	·	-20%	-3%

Screens (PubChem BioAssay)
